Consider 63 compounds from the antibiotic and cytotoxicity screens of Wong et al. (2023).

Hit rate of the full screen: of about 39,000 compounds, about 3,300 (8.5%) were called active. This is one part of a sample in which actives are shown more often than they occur.

For this assay, the system named is HepG2. Description: cytotoxicity call (relative viability < 0.9). The conditions noted are these: 10 µM.
In the case of `COc1ccc(C#Cc2ccc3c(c2)[C@]2(C(=O)N3)[C@H](C(=O)O)[C@H]3C(=O)O[C@H](c4ccccc4)[C@H](c4ccccc4)N3[C@@H]2c2ccccc2OCCO)cc1`, the cytotoxicity call is “inactive”.

For `COc1ccc(S(=O)(=O)N(C)C[C@@H]2OCCCC[C@@H](C)Oc3ccc(NC(=O)Nc4ccc(F)cc4)cc3C(=O)N([C@@H](C)CO)C[C@@H]2C)cc1`, the cytotoxicity call is “inactive”.

`O=C(C[C@H]1CC[C@H]2[C@@H](COC[C@@H](O)CN2S(=O)(=O)c2ccc(F)cc2)O1)NCCN1CCCCC1`: the cytotoxicity call was “inactive”.

As to `COc1cccc(S(=O)(=O)N[C@H]2C=C[C@@H](CC(=O)NC3CCC3)O[C@H]2CO)c1`, the cytotoxicity call is “inactive”.

As for `C[C@@H]1CN([C@H](C)CO)C(=O)c2cc(NC(=O)Nc3ccc(F)cc3)ccc2O[C@H]1CN(C)CC1CCCCC1`, the cytotoxicity call was “inactive”.

Turning to `C[C@H]1CCCCO[C@H](CN(C)S(=O)(=O)c2ccc(F)cc2)[C@@H](C)CN([C@@H](C)CO)C(=O)c2cc(NS(=O)(=O)c3ccc(Cl)cc3)ccc2O1`, the cytotoxicity call was “active”.

Regarding `COc1ccc(S(=O)(=O)Nc2cccc3c2O[C@H](CN(C)C(=O)NC(C)C)[C@@H](C)CN([C@H](C)CO)C3=O)cc1`, the cytotoxicity call was “inactive”.

On to `COc1ccc(S(=O)(=O)Nc2ccc3c(c2)CC(=O)N([C@H](C)CO)C[C@H](C)[C@H](CN(C)Cc2ccc(-c4ccccc4)cc2)O3)cc1`, for which the cytotoxicity call is “active”.

Consider `O=C(O)c1cc(O)c2cccc(O)c2n1`, for which the cytotoxicity call is “inactive”.

Take `CC(=O)NCc1c(I)c(NC(C)=O)c(I)c(C(=O)O)c1I`: the cytotoxicity call is “inactive”.

In the case of `CN1CCN(C(=O)C[C@H]2CC[C@@H]3[C@@H](COc4ccc(NC(=O)c5cscn5)cc4C(=O)N3C)O2)CC1`, the cytotoxicity call is “inactive”.

In the case of `Cc1ccc(S(=O)(=O)N(C)C[C@@H]2Oc3ccc(NC(=O)Nc4ccc(C(F)(F)F)cc4)cc3C(=O)N([C@@H](C)CO)C[C@@H]2C)cc1`, the cytotoxicity call is “inactive”.

Consider `CC(=O)Nc1cc2c(cc1N)OCCO2`, for which the cytotoxicity call was “inactive”.

With `C[C@@H]1CCCCO[C@@H](CN(C)Cc2ccc(C(F)(F)F)cc2)[C@@H](C)CN([C@@H](C)CO)C(=O)c2cc(NC(=O)Nc3ccc4c(c3)OCO4)ccc2O1`, the cytotoxicity call was “inactive”.

Regarding `O=C(Cc1ccccc1)NCCN1CCOCC1`, the cytotoxicity call was “inactive”.

Take `CC(C)NC(=O)Nc1ccc2c(c1)C(=O)N([C@H](C)CO)C[C@@H](C)[C@H](CN(C)Cc1ccccc1)OCCCC[C@@H](C)O2`: the cytotoxicity call is “inactive”.

In the case of `COc1cccc(S(=O)(=O)N(C)C[C@H]2OCc3cnnn3CCCC(=O)N([C@@H](C)CO)C[C@H]2C)c1`, the cytotoxicity call was “inactive”.

Consider `COc1ccc2c3c(ccc2c1)-c1[nH]c2ccccc2c1CC3`, for which the cytotoxicity call is “inactive”.

For the compound `CCOc1ccc(CO[C@@H]2O[C@H](CO)[C@@H](O)[C@H](O)[C@H]2NC(C)=O)cc1OC`, the cytotoxicity call is “active”.

Turning to `C[C@H]1CN([C@@H](C)CO)C(=O)c2cccc(NC(=O)CCCCCC(=O)Nc3ccccc3N)c2O[C@H]1CN(C)Cc1ccc(-c2ccccc2)cc1`, the cytotoxicity call was “inactive”.

Turning to `Cc1cc(C=Cc2ccc3cc(N(C)C)ccc3[n+]2C)c(C)n1-c1ccccc1.O=C([O-])c1cc2ccccc2c(Cc2c(O)c(C(=O)O)cc3ccccc23)c1O`, the cytotoxicity call was “active”.

As to `Cc1noc(C)c1S(=O)(=O)Nc1ccc2c(c1)C(=O)N([C@@H](C)CO)C[C@H](C)[C@H](CN(C)C(=O)Nc1ccc3c(c1)OCO3)O2`, the cytotoxicity call was “inactive”.

On to `C[C@@H]1CN([C@H](C)CO)C(=O)Cc2cc(NC(=O)CCN3CCOCC3)ccc2O[C@@H]1CN(C)Cc1ccncc1`, for which the cytotoxicity call was “inactive”.

As to `O=C1O[C@@H](c2ccccc2)[C@@H](c2ccccc2)N2[C@@H](c3ccc(OCCO)cc3)[C@]3(C(=O)Nc4ccc(C#CC5=CCCCC5)cc43)[C@@H](C(=O)NC[C@H](O)c3ccccc3)[C@H]12`, the cytotoxicity call is “active”.

For `CC(=O)C=C(O)CCC(=O)O`, the cytotoxicity call is “inactive”.

`C=CCn1c(O)c(C#N)c(C)cc1=O`: the cytotoxicity call was “inactive”.

With `COc1ccc(-c2cccc(-c3nc(C(=O)NCC(F)(F)F)cc4c3[C@@H](CCO)N([S@](=O)C(C)(C)C)C4)c2)cc1`, the cytotoxicity call is “inactive”.

Take `C[C@@H]1CCCCO[C@@H](CN(C)C(=O)Nc2cccc3ccccc23)[C@@H](C)CN([C@H](C)CO)C(=O)c2cc(NS(=O)(=O)c3ccc(F)cc3)ccc2O1`: the cytotoxicity call was “inactive”.

Turning to `CCc1cc(=O)oc2c(C)c(O[C@@H]3O[C@H](CO)[C@@H](O)[C@H](O)[C@H]3O)ccc12`, the cytotoxicity call was “inactive”.

`CCCNC(=O)Cn1c(=O)n(C)c2ccccc21`: the cytotoxicity call is “inactive”.

Turning to `C[C@H](CO)N1C[C@H](C)[C@@H](CN(C)Cc2ccc(Oc3ccccc3)cc2)Oc2ccc(NC(=O)Nc3ccc(C(F)(F)F)cc3)cc2C1=O`, the cytotoxicity call is “inactive”.

Consider `C[C@H]1CN([C@@H](C)CO)C(=O)c2cc(NS(=O)(=O)c3cn(C)cn3)ccc2O[C@@H]1CN(C)Cc1ccccc1`, for which the cytotoxicity call is “inactive”.

With `COCCNC(=O)C[C@H]1CC[C@H]2[C@@H](COC[C@H](O)CN2C(=O)Nc2ccc3c(c2)OCO3)O1`, the cytotoxicity call is “inactive”.

In the case of `CO[C@H]1O[C@H](CO)[C@@H](OC(=O)Nc2ccccc2)[C@@H]2OC(=O)[C@H](Cc3cccc(Br)c3)C/C=C/C[C@@H](Cc3cccc(Br)c3)C(=O)O[C@@H]12`, the cytotoxicity call is “inactive”.

For the compound `CC(=C/C(=O)O)/C=C/c1ccccc1`, the cytotoxicity call was “inactive”.

`C[C@@H]1CN([C@@H](C)CO)C(=O)c2cc(NC(=O)NC3CCCCC3)ccc2O[C@H]1CN(C)Cc1ccc(-c2ccccc2)cc1`: the cytotoxicity call was “inactive”.

`C[C@H]1CN([C@@H](C)CO)C(=O)c2cccc(NC(=O)C3CC3)c2O[C@H]1CN(C)S(=O)(=O)c1ccc(F)cc1`: the cytotoxicity call is “inactive”.

As for `CO[C@@H]1CN(C)C(=O)c2cc(NS(=O)(=O)CC(F)(F)F)ccc2OC[C@H](C)N(C(=O)c2ccc3c(c2)OCO3)C[C@@H]1C`, the cytotoxicity call was “inactive”.

Turning to `C[C@@H]1CN([C@@H](C)CO)C(=O)c2cccc(NS(C)(=O)=O)c2O[C@H]1CN(C)C(=O)Nc1ccccc1`, the cytotoxicity call is “inactive”.

`COc1ccc(CN(C)C[C@H]2OCCCC[C@H](C)Oc3ccc(NC(=O)C4CCCCC4)cc3C(=O)N([C@@H](C)CO)C[C@H]2C)cc1`: the cytotoxicity call is “inactive”.

Turning to `C=CC(C)(O)CCC=C(C)CCC=C(C)C` (stereo not drawn), the cytotoxicity call is “active”.

`C[C@@H]1CCCCO[C@@H](CN(C)S(C)(=O)=O)[C@@H](C)CN([C@H](C)CO)C(=O)c2cc(NC(=O)c3ccncc3)ccc2O1`: the cytotoxicity call is “inactive”.

On to `C[C@@H]1CN([C@H](C)CO)C(=O)c2cc(NC(=O)NC3CCCCC3)ccc2O[C@@H]1CN(C)Cc1ccc(-c2ccccc2)cc1`, for which the cytotoxicity call is “active”.

With `C[C@@H]1CN([C@@H](C)CO)C(=O)c2cc(NC(=O)c3ccncc3)ccc2O[C@@H](C)CCCCO[C@H]1CN(C)Cc1ccc(C(F)(F)F)cc1`, the cytotoxicity call was “inactive”.

Turning to `C[C@@H]1CCCCO[C@H](CN(C)Cc2ccccc2)[C@@H](C)CN([C@H](C)CO)C(=O)c2cc(NC(=O)Nc3cccc4ccccc34)ccc2O1`, the cytotoxicity call is “inactive”.

In the case of `CC(C)c1cccc(C(C)C)c1NC(=O)Cc1cccs1`, the cytotoxicity call was “inactive”.

Regarding `O=C(Oc1cc(O)cc2c1C[C@@H](OC(=O)c1cc(O)c(O)c(O)c1)[C@@H](c1cc(O)c(O)c(O)c1)O2)c1cc(O)c(O)c(O)c1`, the cytotoxicity call is “inactive”.

For the compound `C=CCOC(=O)[C@@H]1[C@H]2C(=O)O[C@H](c3ccccc3)[C@H](c3ccccc3)N2[C@H](c2ccc(OCCOC(=O)[C@H]3C[C@H]4C(=O)NCC(=O)N4[C@H]3c3cccc(OCCO)c3)cc2)[C@@]12C(=O)Nc1ccccc12`, the cytotoxicity call is “inactive”.

In the case of `C[C@@H]1CCCCO[C@@H](CN(C)Cc2ccc3c(c2)OCO3)[C@@H](C)CN([C@@H](C)CO)C(=O)c2cc(NC(=O)Nc3ccc(F)cc3)ccc2O1`, the cytotoxicity call is “inactive”.

Take `C[C@@H]1CN([C@H](C)CO)C(=O)c2cc(NS(=O)(=O)c3ccc(F)cc3)ccc2O[C@@H]1CN(C)Cc1ccc(-c2ccccc2)cc1`: the cytotoxicity call was “active”.

For the compound `O=C(/C=C/c1cccc(-c2cn(CC[C@@H]3OC(=O)[C@H](Cc4ccccc4)N4CC5=CC(=O)[C@H](C6CC6)[C@H]5[C@H]34)nn2)c1)NO`, the cytotoxicity call was “inactive”.

`C[C@H]1CN([C@@H](C)CO)C(=O)Cc2cc(NC(=O)Nc3cccc4ccccc34)ccc2O[C@H]1CN(C)C(=O)Nc1ccc(F)cc1`: the cytotoxicity call is “inactive”.

In the case of `C[C@@H]1CCCCO[C@H](CN(C)Cc2ccc3c(c2)OCO3)[C@@H](C)CN([C@H](C)CO)C(=O)c2cc(NC(=O)C3CCCCC3)ccc2O1`, the cytotoxicity call was “active”.

As to `C[C@H](CO)N1C[C@H](C)[C@H](CN(C)C(=O)Nc2ccc(F)cc2)Oc2ccc(NS(=O)(=O)c3cn(C)cn3)cc2C1=O`, the cytotoxicity call is “inactive”.

With `C[C@@H]1CN([C@H](C)CO)C(=O)c2cc(-c3cccnc3)cnc2O[C@@H]1CN(C)Cc1ccc(-c2ccccc2)cc1`, the cytotoxicity call is “inactive”.

Regarding `Cc1noc(C)c1NC(=O)N(C)C[C@H]1Oc2ncc(C#CCC(C)C)cc2C(=O)N([C@@H](C)CO)C[C@H]1C`, the cytotoxicity call was “inactive”.

In the case of `C[C@@H]1CCCCO[C@H](CN(C)S(=O)(=O)c2cn(C)cn2)[C@@H](C)CN([C@@H](C)CO)C(=O)c2cc(NC(=O)CCCN(C)C)ccc2O1`, the cytotoxicity call was “inactive”.

Turning to `CCS(=O)(=O)N1C[C@]2(C1)CN([C@H](CO)c1c2c2ccc(cc2n1C)OC)S(=O)(=O)c1ccccc1`, the cytotoxicity call was “inactive”.

With `C[C@@H]1CN([C@H](C)CO)C(=O)c2cc(NS(=O)(=O)c3ccccc3)ccc2O[C@@H](C)CCCCO[C@@H]1CN(C)Cc1ccc(Cl)c(Cl)c1`, the cytotoxicity call was “active”.

As for `C[C@@H]1CN([C@H](C)CO)C(=O)Cc2cc(NC(=O)Nc3ccc(C(F)(F)F)cc3)ccc2O[C@@H]1CN(C)Cc1ccc(-c2ccccc2)cc1`, the cytotoxicity call was “active”.

Turning to `O=c1[nH]c(=O)n(C2CC(O)C(CO)O2)cc1F` (stereo not drawn), the cytotoxicity call is “active”.

Take `C[C@@H]1CN([C@@H](C)CO)C(=O)Cc2cc(NC(=O)Nc3ccccc3)ccc2O[C@@H]1CN(C)Cc1ccc(-c2ccccc2)cc1`: the cytotoxicity call was “inactive”.

For the compound `C[C@H](CO)N1C[C@H](C)[C@H](CN(C)Cc2ccc(Oc3ccccc3)cc2)Oc2ccc(NC(=O)Nc3ccc(C(F)(F)F)cc3)cc2CC1=O`, the cytotoxicity call was “active”.
